Measured values as given in PubChem BioAssay (NCATS).
Records with an inconclusive call do not appear. Unless noted, calls come from the whole dose curve; as a rule, active = well fitted curve in either direction with a large enough effect (not every such curve was filed as active); inconclusive = small, poorly fitted or top-dose-only effect, or another doubt; inactive = flat fitted curve, though single readings scatter.

Experiments:
[1] = AP1 Signaling Pathway (AID 357); details: ME-180 AP-1-bla reporter, EGF-induced, beta-lactamase ratio, 5 h; at 17.2 µM (top of the series) unless noted;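 note: ME-180 reporter cells stimulated with EGF at its EC50 level; % is set by controls: 0 for no effect and ±100 for the full control effect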
Outline: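 Beta-lactamase reporter under AP-1 response element, ME-180 background. Stimulus: EC50 EGF. Compound exposure 5 h, 37 °C. Detection: CCF4, 2.5 h RT, 460/530 nm. Values: AC50 from titration.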

[2] = NFAT Signaling Pathway (AID 444); details: Jurkat NFAT-bla M1, carbachol, beta-lactamase ratio, 5 h; at 17.2 µM (top of the series) unless noted;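 note: carbachol stimulus at about its EC50 of 1 µM final; % is set by controls: 0 for no effect and ±100 for the full control effect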
Outline: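 Jurkat cells with NFAT-driven β-lactamase reporter and co-expressed M1 receptor, stimulated with carbachol (final 1 uM, ~EC50), compound titration, 5 h at 37 °C. CCF4 loaded 1 h at RT; 460/530 nm ratio gave %activity and AC50.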

[3] = Stat Signaling Pathway (AID 446); details: ME-180 SIE beta-lactamase reporter, IL-6 stimulated, 5 h; at 17.2 µM (top of the series) unless noted;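 note: ME-180 cervical cancer cells given 40 pM IL-6 alongside compound; SIE-controlled beta-lactamase reporter measured as 460/530 nm FRET emission ratio; % is set by controls: 0 for no effect and ±100 for the full control effect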
Outline: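 ME-180 cells carrying a SIE-driven beta-lactamase reporter are stimulated with 40 pM IL-6 for 5 h at 37C in the presence of compound. The 460/530 nm FRET substrate ratio is read after 2.5 h at RT. Data are normalised to 300 pM IL-6 and to 125 nM JAK inhibitor controls.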

[4] = target: Glucocorticoid receptor (Homo sapiens) (UniProt P04150); assay: GR-GFP Redistribution (AID 450;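 active = compounds whose dose series gives a full or clear partial fitted curve of increased nuclear translocation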; note: potency is the fitted concentration of half-maximal effect)
Chain of Glucocorticoid receptor (Homo sapiens) (P04150 whole entry, looked up): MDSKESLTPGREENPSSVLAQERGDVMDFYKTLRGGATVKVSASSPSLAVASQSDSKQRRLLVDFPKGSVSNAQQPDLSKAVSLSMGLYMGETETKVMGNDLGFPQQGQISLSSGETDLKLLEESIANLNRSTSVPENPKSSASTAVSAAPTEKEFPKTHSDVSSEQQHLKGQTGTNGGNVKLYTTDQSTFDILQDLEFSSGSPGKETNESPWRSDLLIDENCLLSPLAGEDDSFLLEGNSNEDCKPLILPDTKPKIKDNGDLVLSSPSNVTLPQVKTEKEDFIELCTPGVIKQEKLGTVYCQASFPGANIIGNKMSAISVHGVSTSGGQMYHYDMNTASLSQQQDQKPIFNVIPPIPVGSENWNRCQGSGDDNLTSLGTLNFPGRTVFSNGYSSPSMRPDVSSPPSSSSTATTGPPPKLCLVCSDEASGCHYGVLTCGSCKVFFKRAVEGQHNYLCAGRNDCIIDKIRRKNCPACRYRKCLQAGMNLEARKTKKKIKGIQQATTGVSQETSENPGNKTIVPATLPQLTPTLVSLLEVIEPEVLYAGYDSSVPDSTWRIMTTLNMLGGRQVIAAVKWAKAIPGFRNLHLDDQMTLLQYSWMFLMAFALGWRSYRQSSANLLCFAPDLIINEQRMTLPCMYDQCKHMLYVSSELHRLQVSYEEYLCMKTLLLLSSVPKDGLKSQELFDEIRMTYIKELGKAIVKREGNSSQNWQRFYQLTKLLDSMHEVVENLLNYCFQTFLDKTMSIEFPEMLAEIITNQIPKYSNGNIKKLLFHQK

Cc1ccccc1COc1ccc(/C(O)=C2/C(=O)C(=O)N(CCCn3ccnc3)C2c2ccco2)cc1 (stereo not given)
inactive: activity change, negative = inhibition [1] -11.1% | activity change, negative = inhibition [2] 10.8% | activity, negative = inhibition [3] 3.48% | Potency [4] > 20.6 µM

COCc1cc(=O)[nH]c(Nc2nc3ccccc3o2)n1
inactive: activity change, negative = inhibition [1] 20.9% | activity change, negative = inhibition [2] -12.8% | activity, negative = inhibition [3] 1.07% | Potency [4] > 20.6 µM

CCc1nc(NCC(C)C)c(C#N)c2c1COC(C)(C)C2
inactive: activity change, negative = inhibition [1] -11.6% | activity change, negative = inhibition [2] -0.964% | activity, negative = inhibition [3] 1.74% | Potency [4] > 20.6 µM

CCOC(=O)CNS(=O)(=O)c1cc(-c2n[nH]c(=O)c3ccccc23)ccc1C
inactive: activity change, negative = inhibition [1] -5.55% | activity change, negative = inhibition [2] 5.83% | activity, negative = inhibition [3] -10.1% | Potency [4] > 20.6 µM

COc1cccc(C2/C(=C(/O)c3cnn(-c4ccccc4)c3C)C(=O)C(=O)N2CCN(C)C)c1OC (stereo not given)
inactive: activity change, negative = inhibition [1] -4.08% | activity change, negative = inhibition [2] 5.52% | activity, negative = inhibition [3] 3.83% | Potency [4] > 20.6 µM

COc1ccccc1C1C(C#N)=C(N)Oc2cc(C)n(Cc3ccccn3)c(=O)c21 (stereo not given)
inactive: activity change, negative = inhibition [1] -12.5% | activity change, negative = inhibition [2] -9.78% | activity, negative = inhibition [3] -1.34% | Potency [4] > 20.6 µM

C=CCn1cnc2c(c1=O)c1nc3ccccc3nc1n2-c1ccc(C)cc1
inactive: activity change, negative = inhibition [1] -1.69% | activity change, negative = inhibition [2] -10.5% | activity, negative = inhibition [3] -8.6% | Potency [4] > 20.6 µM

CCCCCOC(=O)Cc1c(C)nc(-c2ccccc2)[nH]c1=O
inactive: activity change, negative = inhibition [1] -3.29% | activity change, negative = inhibition [2] 8.16% | activity, negative = inhibition [3] 4.57% | Potency [4] > 20.6 µM

COC(=O)CC(=O)Cc1nc(N)nc(Nc2ccc(C)c(C)c2)n1
inactive: activity change, negative = inhibition [1] 9.64% | activity change, negative = inhibition [2] -5.97% | activity, negative = inhibition [3] 1.4% | Potency [4] > 20.6 µM

O=c1[nH]c2sc3c(c2c(=O)n1Cc1ccccc1)CCC3
inactive: activity change, negative = inhibition [1] -27.5% | activity change, negative = inhibition [2] 16.2% | activity, negative = inhibition [3] -5.31% | Potency [4] > 20.6 µM

O=C(O)c1ccc(COc2c(F)c(F)c(F)c(F)c2F)o1
inactive: activity change, negative = inhibition [1] 4.64% | activity change, negative = inhibition [2] -0.748% | activity, negative = inhibition [3] -10.8% | Potency [4] > 20.6 µM

COc1ccc(/C(O)=C2/C(=O)C(=O)N(c3nc(C)c(C)s3)C2c2ccco2)cc1 (stereo not given)
inactive: activity change, negative = inhibition [1] -13.8% | activity change, negative = inhibition [2] 21.3% | activity, negative = inhibition [3] -14.6% | Potency [4] > 20.6 µM

O=C(CC(c1ccco1)S(=O)(=O)c1ccccc1)c1ccc(F)cc1 (stereo not given)
inactive: activity change, negative = inhibition [1] -0.192% | activity change, negative = inhibition [2] -1.61% | activity, negative = inhibition [3] -7.8% | Potency [4] > 20.6 µM

CCOC(=O)c1c(CN2CCN(CCO)CC2)n(C)c2cc(Br)c(OC)cc12
inactive: activity change, negative = inhibition [1] 19.8% | activity change, negative = inhibition [2] 29.2% | activity, negative = inhibition [3] -13.7% | Potency [4] > 20.6 µM

Cc1cccc(C)c1N1C(=O)C2ON(c3ccccc3)C(c3ccncc3)C2C1=O (stereo not given)
inactive: activity change, negative = inhibition [1] 1.5% | activity change, negative = inhibition [2] 11.5% | activity, negative = inhibition [3] -5.83% | Potency [4] > 20.6 µM

Cc1ccc(-c2nn(C)c(=O)c3ccccc23)cc1CNC(=O)CSc1nc2ccccc2o1
inactive: activity change, negative = inhibition [1] -10.6% | activity change, negative = inhibition [2] -12.2% | activity, negative = inhibition [3] -16.9% | Potency [4] > 20.6 µM

COc1ccc(C(CC(=O)N2CCOCC2)C(C)C)cc1 (stereo not given)
inactive: activity change, negative = inhibition [1] 8.67% | activity change, negative = inhibition [2] 3.99% | activity, negative = inhibition [3] -3.69% | Potency [4] > 20.6 µM

O=S(=O)(c1cccc2nsnc12)N1CCN(C/C=C/c2ccccc2)CC1
inactive: activity change, negative = inhibition [1] -6.7% | activity change, negative = inhibition [2] -13.3% | activity, negative = inhibition [3] -15.9% | Potency [4] > 20.6 µM

CC(C)C1Cc2c(C#N)c(N)sc(=S)c2CO1 (stereo not given)
inactive: activity change, negative = inhibition [1] -19.3% | activity change, negative = inhibition [2] -23.4% | activity, negative = inhibition [3] 1.85% | Potency [4] > 20.6 µM

O=C(O)c1ccc(COCC(F)(F)C(F)F)o1
inactive: activity change, negative = inhibition [1] 10.1% | activity change, negative = inhibition [2] 28.1% | activity, negative = inhibition [3] 2.03% | Potency [4] > 20.6 µM

CCOC(=O)c1c(C)[nH]c(/C(C)=N/O)c1C
inactive: activity change, negative = inhibition [1] -4.81% | activity change, negative = inhibition [2] 3.09% | activity, negative = inhibition [3] -8.45% | Potency [4] > 20.6 µM

CN(CCOC(=O)c1ccc2c(c1)OCCO2)Cc1ccccc1
inactive: activity change, negative = inhibition [1] 17.7% | activity change, negative = inhibition [2] -3.33% | activity, negative = inhibition [3] -4.47% | Potency [4] > 20.6 µM

COc1cc(C2C(C(=O)c3ccc(C)o3)=C(O)C(=O)N2c2cc(C)on2)cc(OC)c1OC (stereo not given)
inactive: activity change, negative = inhibition [1] 5.13% | activity change, negative = inhibition [2] -1.16% | activity, negative = inhibition [3] 2.07% | Potency [4] > 20.6 µM

CSc1nc2sc3c(c2c(=O)[nH]1)CCC(C)C3 (stereo not given)
inactive: activity change, negative = inhibition [1] 7% | activity change, negative = inhibition [2] -2.6% | activity, negative = inhibition [3] 8.48% | Potency [4] > 20.6 µM

CC(C)CC(=O)Nc1ncnc2c1C(=O)CC(C)(C)C2
inactive: activity change, negative = inhibition [1] 1.69% | activity change, negative = inhibition [2] -2.65% | activity, negative = inhibition [3] 14.7% | Potency [4] > 20.6 µM
